mHTT-CaM PPI inh – inhibitors of human mutant huntingtin-calmodulin interaction | P42858 | actives 3.6% (n = 190,000) | inhibition, % at 15 µM | AlphaScreen His-mHTT/GST-CaM binding, luminescence;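 note: 0% = both proteins with DMSO and 100% = one protein alone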
Pf apPOL inh – Pf-apPOL DNA polymerase inhibition; inhibition, % at 10 µM; Recombinant Pf-apPOL, molecular beacon fluorescence, 1.5 h; actives 0.25% (n = 210,000)
The depositor's hits bear a star; nt = no result shown; ! = not active in a repeat. In the library only some 3.5% were active in any assay of this set; here they are far more common. Cut-off read from the data, not from the text of the source: active = inhibition above about 50%; inactive = the rest.

SMILES	mHTT-CaM PPI inh	Pf apPOL inh
CC(C)n1c(=O)oc2cc(-c3noc(C=Cc4ccccc4)n3)ccc21	-5.5	0.8
CSc1nc2nnc(-c3nc4ccccc4[nH]3)c(N)n2n1	14.2	nt
Cc1oc(=O)c2ccccc2c1C(=O)O	-4.8	2.8
Cc1cccc(C2=NN(c3ccccc3)[C@H](CO)[C@H]2C)c1	-4.6	-4.3
CCN1CCN(C(=O)C2COC3(CCC(C)CC3)N2C(=O)c2ccc(F)cc2)CC1 (configuration not stated)	2.7	0.8
COc1ccc(-c2cc3ccccn3c2)c(OC)c1	75.0*	-2.8
CCOc1ccc(-c2c(C#N)c(N)n3c(nc4ccccc43)c2C#N)cc1OC	47.0	0.2
COc1ccccc1-c1nc(C2CCN(C(=O)c3cccc(F)c3)CC2)no1	12.8	-0.1
O=c1ccc2cc(S(=O)(=O)N3CCCN(S(=O)(=O)c4ccc5oc(=O)ccc5c4)CC3)ccc2o1	31.7	nt
Cc1ccccc1CSCc1ccc(C(=O)N2CCC(c3ccncc3)CC2)o1	57.6*	-1.1
Cc1cccc(N(CC(=O)Nc2ccc(S(=O)(=O)N3CCCCC3)cc2)S(C)(=O)=O)c1C	9.5	1.4
O=C(Nc1c2c(nn1-c1ccc([N+](=O)[O-])cc1)CSC2)c1cccc(Cl)c1	7.0	-8.7
COc1ccc(C2(CCNC(=O)c3cc(OC)c(OC)c(OC)c3)CCCC2)cc1OC	23.0	-3.9
OCCCn1c(-c2ccc(F)cc2)csc1=Nc1ccc(Cl)cc1	87.0*	-3.8
Cc1nc(-c2ccc(F)cc2)sc1C(=O)N1CCC(CC(=O)NCc2ccco2)CC1	40.7	-7.7
Cc1nc(N2CCOCC2)c2c(C)c(C(=O)Nc3ccc(Br)cc3C)sc2n1	-2.0	-2.5
COc1c(C)cc(S(=O)(=O)NC2CC(C)(C)NC(C)(C)C2)cc1C	-4.6	-4.3
Cc1cc(OC(=O)c2ccc3c(c2)OCO3)c([N+](=O)[O-])c(=O)[nH]1	3.3	-3.7
COc1ccc(Br)cc1C(=O)Nc1cc(Cl)ccc1C	-3.5	-0.6
Cc1nn(C)cc1-c1cc2c([N+](=O)[O-])cc([N+](=O)[O-])cc2[nH]1	2.0	-7.1
Cc1ccccc1-c1nc(C2CCN(S(=O)(=O)c3ccc(F)c(Cl)c3)CC2)no1	-3.5	-2.7
COc1ccc(-c2nc(COc3ccc(F)cc3)no2)cc1	-17.9	-3.0
O=C1N=C(N2CCCCC2)S/C1=C\c1cccs1	-1.0	-7.2
COCCCNC(=O)C1CCN(c2nc3ccc(-c4cccs4)nc3s2)CC1	14.8	4.0
CC1(C)CC(=O)C2=C(C1)NC1=C(C(=O)c3ccccc31)C2c1ccc([N+](=O)[O-])o1 (configuration not stated)	55.0*	-3.4
SMILES	mHTT-CaM PPI inh	Pf apPOL inh
CCCCOc1ccc(CNc2ccc3c(c2)OCO3)cc1	91.5*	0.0
Cc1ccc(S(=O)(=O)N(CC(=O)NCC2CCCO2)Cc2cccc(Cl)c2)cc1 (configuration not stated)	1.5	-1.7
COc1ccc(C(=O)N2CCC(n3c(-c4ccoc4)nc4cccnc43)C2)cc1F (configuration not stated)	63.4*	4.1
CCOc1ccc(-n2c(SCC(=O)Nc3ccccc3F)nc3c(c2=O)SCC3)cc1	1.0	2.5
COc1cc(-c2nnc(C34CC5CC(C3)CC(n3cnc(Cl)n3)(C5)C4)o2)ccc1OC(F)F	5.4	nt
COc1ccc(Cl)cc1N1CCN(C(C)C(=O)Nc2ccc(C)cc2)CC1 (configuration not stated)	98.7*	0.3
COc1cccc2c1OC1(CCC(C)CC1)N1N=C(c3ccco3)CC21 (configuration not stated)	17.0	-15.5
CCC(=O)N1CCN(c2nc(C)nc(C)c2Cc2c(F)cccc2Cl)CC1	10.3	-4.5
Cc1cc(C)nc(NS(=O)(=O)c2ccc(NC(=O)CSc3ncn[nH]3)cc2)n1	-2.0	61.8*
COc1ccc(C2Nc3ccccc3C(=O)N2Cc2ccco2)cc1COc1ccc(Cl)cc1 (configuration not stated)	55.0*	7.9
CC(C)C(=O)Nc1ccc2c(c1)Sc1ncccc1C(=O)N2C	1.1	4.8
CCCC(=O)NC(c1cccs1)c1cc([N+](=O)[O-])c2cccnc2c1O (configuration not stated)	100.0*	5.1
COc1cc2c(cc1OC)C(COc1cccc(C(F)(F)F)c1)N(C(=O)C(C)C)CC2 (configuration not stated)	96.0*	-0.8
CCN(CC)c1nc(C)nc2c1c(C)nn2-c1ccc(F)cc1	-75.9	1.6
COc1ccccc1-n1cc(-c2ccccc2)nc1SCC(=O)Nc1ccc(F)cc1	57.0*	1.4
COc1ccc(Cl)cc1C(=O)Nc1ccc(-c2nc3ccccc3[nH]2)cc1	90.0*	3.7
COc1ccc(OC)c(S(=O)(=O)c2ccc([N+](=O)[O-])cc2Cl)c1	nt	-9.9
Cc1oc(C(=O)O)cc1COc1ccc2c(C)c(C)c(=O)oc2c1C	8.0	-5.8
COc1cccc(CN2CCc3c(cc(C(=O)Nc4ccc(F)cc4C)n3C)C2)c1	64.8*	-5.6
Cc1ccccc1NC(=O)c1ccc(-c2cccc(F)c2)nc1	-1.0	8.3
O=S(=O)(NCCSC1CCCCC1)c1ccc2c(c1)OCCO2	-3.5	2.7
Cc1cc(C)n(-c2nn3c(=O)c4ccccc4nc3c3ccccc23)n1	-9.0	11.9
CCCN1CCC(=O)N([C@H](COc2ccccc2)Cc2ccccc2)CC1	6.8	-7.5
CC1(C)c2ccccc2N(CC(N)=O)C12C=Cc1cc([N+](=O)[O-])ccc1O2 (configuration not stated)	85.0*	4.1
O=C1c2cccc([N+](=O)[O-])c2C(=O)N1CN(C(=O)C(F)(F)F)c1ccc(Cl)cc1Cl	23.0	0.3
SMILES	mHTT-CaM PPI inh	Pf apPOL inh
COCCNC(=O)C1Cc2ccccc2N2CCN(c3cccc(Cl)c3)CC12 (configuration not stated)	57.1*	2.5
COc1cc(NC(=O)N2CCCC2c2cccc(F)c2)cc(OC)c1 (configuration not stated)	-2.4	-2.2
Cn1c(SCC(=O)Nc2ccc(Cl)c(Cl)c2)nnc1-c1cccnc1	13.0	-3.5
CC(=O)COc1ccc2c(c1)OC(=CC1=Cc3ccccc3OC1)C2=O	-2.1	-2.4
COc1ccc(NC(=O)c2ccc(OC)c([N+](=O)[O-])c2)cc1OC	7.4	-0.1
CCOc1ccccc1CN1C(=O)c2ccccc2C1C(=O)NC1CCCC1 (configuration not stated)	-1.0	-14.7
Nc1c(C(=O)O)sc2nc3c(cc12)CCCC3	-3.5	nt
CC(=O)CSc1sc2c(O)cc(=O)[nH]c2c1C#N	4.2	nt
Nc1ccc2cc(Br)c3ccccc3c2c1	59.2*	nt
Cn1c(=O)c2c(nc3n(-c4ccccc4)c(-c4cccs4)cn23)n(C)c1=O	1.0	-2.2
CNC(=O)N1CCCC(c2cccc(C(=O)N3CCN(c4cccc(Cl)c4)CC3)c2)C1 (configuration not stated)	97.7*	-7.0
COc1ccc(Cl)cc1C(=O)N1CCN(C2=NN=C(c3cccs3)CS2)CC1	67.6*	5.1
CC(=O)NC(c1cccs1)c1cc([N+](=O)[O-])c2cccnc2c1O (configuration not stated)	100.0*	-0.3
O=C(CSc1nnc(COc2ccc3c(c2)CCCC3)o1)NCc1ccccc1	0.0	95.4*
COc1cccc(NC(=O)C2CCN(c3c(C#N)cnc4ccc(F)cc34)CC2)c1	1.2	2.5
N#C/C(=C\c1cc([N+](=O)[O-])ccc1Cl)C(=O)NCCc1c[nH]c2ccccc12	96.0*	-3.8
Cc1cccc(N2CCN(C(=O)c3sc(Nc4ccc(F)cn4)nc3C)CC2)c1	85.0*	-3.7
COc1ccc(C2C=C(c3cccc(NC(C)=O)c3)Nc3ncnn32)c(OC)c1 (configuration not stated)	4.0	83.0*
O=C1C(=Cc2cc(Cl)cc3c2OCOC3)Oc2c1ccc(O)c2CN1CCOCC1	8.9	3.9
CCC1CCCCN1C/C=C/c1ccccc1[N+](=O)[O-] (configuration not stated)	-7.8	0.1
CCc1ccccc1NC(=O)C1CCCN(C(=O)c2cccc(Cl)c2)C1 (configuration not stated)	30.4	3.2
CCOc1cc(-c2cccs2)cc(=O)c2c(C)oc(C)c12	55.2*	-5.3
